Most compounds without a hit are left out; they make up all but 12% or so of the library.
G9a block – blocks human histone lysine methyltransferase G9a; G9a H3K9 monomethylation, AlphaScreen, 2 h; Potency, µM (highest dose often 102 µM), actives largely listed as inhibitors; Q96KQ7; actives 8.8% (n = 350,000); further: nearly all actives have a fitted effect of over 75% in size
Target sequence (Q96KQ7 913-1193 limits assumed): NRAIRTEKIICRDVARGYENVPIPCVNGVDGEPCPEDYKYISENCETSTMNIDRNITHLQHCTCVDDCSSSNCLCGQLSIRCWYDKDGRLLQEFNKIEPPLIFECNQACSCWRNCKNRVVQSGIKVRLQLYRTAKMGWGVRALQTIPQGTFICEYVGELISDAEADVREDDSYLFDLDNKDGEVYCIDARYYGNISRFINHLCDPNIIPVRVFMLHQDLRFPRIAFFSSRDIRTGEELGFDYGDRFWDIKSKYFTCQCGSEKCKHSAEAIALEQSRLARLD
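Using a bead-based AlphaScreen, monomethylated H3K9 product from 2 h room-temperature reactions (G9a 20 nM, peptide 500 nM, SAM 20 uM) was detected with 0.5 ug/mL rabbit anti-H3K9me1 antibody.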
Sfp inh – blocks B. subtilis Sfp PPTase activity | Q9F4F7 | Biochemical Sfp PPTase activity, qHTS | Potency, µM, hits mostly inhibitors | actives 3.5% (n = 310,000) | AID 1490;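 further: the enzyme is Sfp with the accession as filed and its product quenches rhodamine fluorescence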
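Fluorescence-quenching assay: 15 nM Sfp-PPTase preincubated 15 min at room temperature with compound, then 5 uM rhodamine-CoA and 12.5 uM BHQ-2-labelled YbbR peptide added. Fluorescence (ex 525/em 598 nm) read at start and after 30 min; difference gives rate.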
BAZ2B block – blocks human BAZ2B. Potency, µM (titrated, usually from 114 µM), usual class: inhibitors. AlphaScreen BAZ2B-H3K14Ac peptide displacement. Q9UIF8. AID 504333. actives 4.4% (n = 360,000); further: nearly all actives have a fitted effect of over 60% in size
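In this displacement format the biotinylated H3(5-23) peptide acetylated at Lys14 serves as ligand at 50 nM, with BAZ2B at 50 nM in PBS pH 7.4 containing 0.01% Tween-20. Donor and acceptor beads are 10 ug/mL final.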
HP1b binding inh – inhibitors of HP1-beta chromodomain binding to methylated histone tails | Potency, µM (series often up to 114 µM), usual class: inhibitors | actives 0.56% (n = 390,000) | P83916 | AlphaScreen HP1-beta / biotin-H3K9me3 peptide binding | AID 540317; further: nearly all actives have a fitted effect of over 70% in size
Target sequence (P83916 whole entry, looked up): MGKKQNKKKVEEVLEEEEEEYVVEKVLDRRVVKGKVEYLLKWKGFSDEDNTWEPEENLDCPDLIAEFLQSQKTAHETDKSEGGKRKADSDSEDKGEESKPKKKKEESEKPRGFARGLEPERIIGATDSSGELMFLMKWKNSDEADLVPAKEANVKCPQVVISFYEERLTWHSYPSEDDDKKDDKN
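HP1-beta protein (50 nM final) preincubated 30 min at room temperature with biotinylated H3(1-18)K9me3 peptide (50 nM) in PBS pH 7.4, 0.01% Tween-20, then compound added for 30 min. AlphaScreen streptavidin donor/nickel chelate acceptor beads (10 ug/mL final), 30 min dark, luminescence read.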
JMJD2A Tudor inh – inhibitors of human JMJD2A Tudor domain; O75164; AlphaScreen JMJD2A-Tudor / H3K4me3 peptide binding; Potency, µM (doses to about 114 µM), actives largely listed as inhibitors; actives 4.4% (n = 390,000); further: nearly all actives have a fitted effect of over 50% in size
Each line names hits and unclear results; the compound was inactive in the other large screens. The call rests on the fitted dose curve; in most records, active means well fitted curve in the direction sought with a large enough effect; inconclusive means small, poorly fitted or top-dose-only effect, or another doubt; inactive means no such curve, though single readings can be large; an effect the other way counts as inactive or inconclusive.

CCCCN1CCc2c([nH]c3c(C)cccc23)C1=O	HP1b binding inh inconclusive, JMJD2A Tudor inh 20µM
COc1ccc(CCNC(=O)CSCc2ccc(F)cc2)cc1OC	none
Cc1cc(N2CCN(Cc3cn(C)nc3-c3cccc(Cl)c3)CC2)cc(C)n1	BAZ2B block 45µM (no result: G9a block)
CCCc1c(OCCCCc2nn[nH]n2)ccc(C(C)=O)c1O	G9a block inconclusive
Cc1cc2oc(C(=O)N(Cc3ccc(N(C)C)cc3)Cc3ccco3)c(C)c2cc1Cl	G9a block 13µM, BAZ2B block 13µM, HP1b binding inh inconclusive, JMJD2A Tudor inh 13µM (no result: Sfp inh)
O=C(COC(=O)c1cc([N+](=O)[O-])ccc1N1CCOCC1)Nc1ccc(Cl)cn1	JMJD2A Tudor inh inconclusive
COc1ccc(C2c3c(-c4ccccc4O)n[nH]c3C(=O)N2Cc2ccco2)cc1OC (centres undefined)	BAZ2B block 56.2µM, JMJD2A Tudor inh inconclusive
O=C(Nc1ccc(N2CCOCC2)nc1N1CCOCC1)c1cccc(C(F)(F)F)c1	none (no result: G9a block)
O=C1C2C(C(=O)N1/N=C/c1cc([N+](=O)[O-])c(O)cc1O)C1C=CC2C12CC2 (centres undefined)	G9a block 56µM, Sfp inh inconclusive, BAZ2B block inconclusive, JMJD2A Tudor inh 50µM
CCCOC1(NC(=O)c2ccccc2)C(C)=CC(=O)C=C1C	Sfp inh 56.2µM, HP1b binding inh inconclusive, JMJD2A Tudor inh inconclusive
C=CC[n+]1c(-c2ccc(Cl)cc2Cl)csc1Nc1ccc(NC(C)=O)cc1	G9a block 40µM, BAZ2B block 28µM, HP1b binding inh inconclusive, JMJD2A Tudor inh 28µM
COc1ccccc1-c1nc(C#N)c(N2CCc3ccccc3C2)o1	G9a block inconclusive, BAZ2B block 10µM, HP1b binding inh inconclusive, JMJD2A Tudor inh inconclusive
O=S(=O)(Nc1nc2ccccc2nc1Nc1ccc2c(c1)OCCO2)c1cccs1	G9a block inconclusive, BAZ2B block 50µM, JMJD2A Tudor inh inconclusive
CC1CCCCN1Cc1ccc(N(C)C)cc1 (centres undefined)	none
CCN1C(=N)N(c2ccccc2)C(=O)C(CC)(CC)C1=O	none (no result: G9a block, Sfp inh, BAZ2B block)
Cc1ccc2nc(NC(=O)c3cc(=O)c4cc(Cl)ccc4o3)sc2c1	none (no result: Sfp inh)
O=C(Nn1cnnc1)c1ccc([N+](=O)[O-])cc1Cl	none (no result: G9a block, Sfp inh, BAZ2B block)
C=CCN=Cc1sc2ccc(OCC)cc2c1O	G9a block 45µM, Sfp inh inconclusive (no result: HP1b binding inh, JMJD2A Tudor inh)
O=C(Nc1sc2c(c1C(=O)O)CCCCC2)c1ccccc1	Sfp inh 39.8µM, BAZ2B block inconclusive, HP1b binding inh inconclusive (no result: G9a block)
Cc1cc(C(=O)OCC(=O)NCCc2ccccc2)c2ccccc2n1	none (no result: Sfp inh)
CC(Oc1ccc(F)cc1)C(=O)Nc1cc(C(F)(F)F)ccc1-n1cncn1 (centres undefined)	G9a block 56.2µM (no result: Sfp inh)
O=C(O)CN1C(=O)/C(=C/C=C/c2ccccc2)SC1=S	G9a block inconclusive, BAZ2B block inconclusive
CCOC(=O)c1c(CC(C)C)csc1N	G9a block 39.8µM, BAZ2B block inconclusive
COc1cccc(NC(=O)CN(C)C(=O)/C=C/c2cn(Cc3ccccc3)nc2-c2cccnc2)c1	none (no result: Sfp inh)
CCOC(=O)C1=C(CS(=O)(=O)c2ccc(F)cc2)NC(=O)NC1c1ccc(O)c(O)c1 (centres undefined)	G9a block 14.1µM
Cc1nc2cc(Nc3nnc(-c4ccccc4)c4ccccc34)ccc2n1C	none
Nc1ccc(C(=O)N(CCO)CCO)cc1	none
Cn1c(=O)c2ncn(CC(=O)NCCOCc3ccccc3Cl)c2n(C)c1=O	none
O=C(CSc1ccc2c(c1)OCCO2)N1CCN(c2ccccc2O)CC1	G9a block 50µM (no result: Sfp inh)
CCOc1ccccc1CN1CCC(O)CC1	BAZ2B block inconclusive, HP1b binding inh inconclusive, JMJD2A Tudor inh 5.6µM
